# Reference: PubChem BioAssay (NCI)
# Several values for one entry are separate records, joined by “and”; a condition that tells them apart may be missing. Equal entries are not always repeated. The panel holds about 83,000 compounds, 20% with a hit somewhere; the sample as a whole holds those more often.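 Testing used 96-well plates and a 48-hour single-concentration exposure. Example: -40 means 40% of the starting cells died.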 Unmarked numbers belong to inactive results. Activity calls are given as the source filed them. Rule for the calls: active = growth percent below 10; inactive = the rest.
# Tested on: MDA-MB-468 breast
# Assay: NCI-60 one-dose screen, 48 h (100 = growth as untreated, 0 = no growth, -100 = all killed)
# Conditions: 10 µM unless noted
row,SMILES,growth
1,CCCCCCCc1n(Cc2ccc3ccccc3c2)c2ccccc2[n+]1Cc1ccc2ccccc2c1,-69.6% (active)
2,CNC(=O)c1cc(Oc2ccc(NC(=O)c3nc(S(C)(=O)=O)n(C)c3-c3ccc(F)cc3)cc2)ccn1,79.1%
3,COc1ccc2cc(-c3ccc(C(=O)NN)c(C)n3)ccc2c1,106%
4,C=CCOc1ccc2c(c1)CC[C@@H]1[C@@H]2CC[C@@]2(C)[C@H]1CC[C@]2(C)O,81.2%
5,COc1cc(-c2nc3sccn3c2-c2ccnc(NCCNS(=O)(=O)c3ccc(F)cc3)n2)ccc1F,4.24% (active)
6,N=c1ccccn1CCO,113%
7,Cc1ccc(/C=C(\C#N)n2nc3cccc(F)c3n2)cc1,85.2%
8,CSc1nc(=S)c2nc(SC)n(-c3ccccc3)c2[nH]1,91.1%
9,Oc1c(CN2CCCC2)cc(CSCc2ccccc2)c2cccnc12,-33.1% (active)
10,Cc1ccc(Nc2c(C(N)=O)cnc3ccc(-c4csc(N)n4)cc23)cc1,83.9%
11,COc1ccc(/C=C\c2nc3ccccc3s2)cc1OP(=O)(O)O,12.4%
12,CCNC(=O)Oc1ccc(/C(=C(/C)Cc2ccc(OC)cc2)c2ccc(OCCN3CCCCC3)cc2)cc1,42.4%
13,CC(=O)N1N=C(c2cccc(Nc3ccncc3)c2)CC1c1ccc2c(c1)OCO2 (stereo not given),85.5%
14,O=C(CC12CC3CC(CC(C3)C1)C2)NCCOCCOCCOCCNC(=O)c1cc2c(o1)C(=O)c1ccccc1C2=O,-34.8% (active)
15,COC(=O)C(CC=O)C(=O)C(=O)Nc1cccc(C(F)(F)F)c1 (stereo not given),104%
16,C=C(C)[C@@H]1CC[C@]2(C)[C@H](CC[C@@H]3[C@@H]([C@@](C)(O)CCC=C(C)C)CC[C@]32C)[C@@]1(C)CCC(=O)O,8.85% [100 µM] (active)
17,CC(C)(c1ccc(OCC(O)CNCc2ccco2)cc1)c1ccc(OCC(O)CNCc2ccco2)cc1 (stereo not given),98.1%
18,O=C1/C(=C/C=C/c2ccco2)SC(=S)N1c1ccccc1,-9.4% (active)
19,COc1ccc(-n2[nH]c3c(cnc4ccccc43)c2=O)cc1,108% and 99.5%
20,CC1CCCC(CC(N)=O)CC1 (stereo not given),97.9%

row,SMILES,growth
1,CCOC(=O)c1cn2ncnc(Oc3ccc(NC(=O)NCCN4CCN(C)CC4)c(Cl)c3)c2c1C,45.4%
2,C[C@@H](Nc1c(C#N)cnc2ccc(-c3cnc(N)nc3)cc12)c1ccccc1,-8.47% (active)
3,C=CCn1c(SCC(=O)Nc2ccc(C(=O)/C=C/c3ccc(Cl)cc3)cc2)nnc1-c1cc(-c2ccccc2)nc2ccccc12,61.6%
4,CC[C@@H](c1ccc(O)c(O)c1)[C@@H](CC)c1ccc(O)c(O)c1,53.1%
5,Cc1cnc(SCc2ccc(Cl)cc2)[nH]c1=S,110%
6,Cc1cccc2nnc(-c3ccccc3)n12,106%
7,C#Cc1ccc(-n2c(/C=C/c3ccc(Cl)c(F)c3)nc3ncccc3c2=O)cc1,-74.5% (active)
8,O=C(N/N=C/c1ccc[nH]1)c1[nH]c2ccc(Br)cc2c1-c1ccccc1,-0.633% (active)
9,O=c1cc(C2NCCc3c2[nH]c2ccccc32)c2c(ccc3ccccc32)o1 (stereo not given),89.9%
10,CC(=O)N1CCN(c2ccc(OCC3CO[C@](Cn4ccnc4)(c4ccc(Cl)cc4Cl)O3)cc2)CC1 (stereo not given in full),26.5%
11,C#Cc1cccc(Nc2ncnc3cc4c(cc23)OCCOCCOCCO4)c1,-26.7% (active)
12,O=C1c2ccccc2C(=Cc2ccccc2)c2ccccc21,-7.09% (active)
13,COc1ccc(-c2nc3sccn3c2-c2ccnc(NCCCNS(=O)(=O)c3ccc4ccccc4c3)n2)cc1,71.1%
14,Cc1cc(C(C)(CC(C)C)c2ccc(O)c(C)c2)ccc1O,103%
15,Cc1nc(Cl)cc(N(c2cc(Cl)nc(C)n2)c2ncc(C(=O)Nc3c(C)cccc3Cl)s2)n1,42.1%
16,O=C(Nc1cccc2c1C(=O)c1cccc(NC(=O)c3ccc(C(=O)Nc4cccc5c4C(=O)c4cccc(NC(=O)c6ccccc6)c4C5=O)cc3)c1C2=O)c1ccccc1,91.3%
17,N#CC1=C(/N=C/c2ccccc2)Oc2c(ccc3ccccc23)C1c1ccc([N+](=O)[O-])cc1 (stereo not given),102%
18,O=C(/C=C/c1ccc([N+](=O)[O-])cc1)c1ccccc1,110%
19,NC(CCC(=O)NC(CS)C(=O)NCC(=O)O)C(=O)O (stereo not given),102%
20,COc1cc(OC)c(/C=C/S(=O)(=O)Cc2ccc(OC)c(NCC(=O)NO)c2)c(OC)c1,39.5%
